Results on 14 compounds are retold here after PubChem BioAssay.

In assay [1] the test system is TRPC4 beta (transient receptor potential cation channel C4), mouse. The assay is described as follows: TRPC4 cation channel opening, retest – cell-based, Fluo4 calcium, HEK293 TRPC4beta/mu-opioid, duplicates, 10 µM, confirmation (AID 2426;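 active = fluorescence ratio normalized to control raised more than 50% in primary screen plus both repeat runs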;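 for activation: percent rise of integrated ratio over buffer wells lacking compound which define 0%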). The conditions noted are these: Fluo4 calcium fluorescence, at 10 µM; hits give high values.
In assay [2] the test system is transient receptor potential cation channel C4 beta (TRPC4), mouse. Nature of the assay: TRPC4 cation channel opening, second retest – cell-based, second round, Fluo4, HEK293 TRPC4beta/mu-opioid, 1 µM, confirmation (AID 2461;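 active = primary screen active and over 50% activation in each of two duplicate runs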). The conditions noted are these: Fluo4 calcium fluorescence, at 1 µM; hits give high values.
For assay [3], the system named is TRPC4 (transient receptor potential cation channel C4 beta), mouse. Nature of the assay: potentiation of DAMGO EC20 TRPC4 response – cell-based, second round, Fluo-4, HEK293 TRPC4beta/mu-opioid, 1 µM, confirmation (AID 2554;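 active = primary screen hit whose fluorescence ratio, in both repeats, exceeds the weak agonist control mean by 3 SD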). To be noted: DAMGO EC20, Fluo-4 calcium flux, at 1 µM; hits give high values. (A change in cytosolic calcium serves as a functional read-out for many receptors and channels.)

Assay [4] relates to TRPC4 beta (transient receptor potential cation channel C4), mouse. The assay is described as follows: potentiation of DAMGO EC20 TRPC4 response – cell-based, Fluo-4, HEK293 TRPC4beta/mu-opioid, confirmation (AID 2555;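 active = primary screen hit whose calcium fluorescence ratio, in both repeats, exceeds the weak agonist control mean by 3 SD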). The conditions noted are these: DAMGO EC20, Fluo-4 calcium flux, at 10 µM; hits give high values.
The target in assay [5] is Short transient receptor potential channel 4 (Mus musculus) (UniProt Q9QUQ5). Nature of the assay: blockers of DAMGO-evoked TRPC4 calcium flux – cell-based, Fluo4, HEK293 TRPC4beta/mu-opioid, confirmation (AID 2636;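 active = calcium signal cut by more than 3 SD below the full-agonist control yet still positive, in both repeats and the earlier primary screen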). The conditions noted are these: at 10 µM; hits give high values.
Sequence of Short transient receptor potential channel 4 (Mus musculus) (Q9QUQ5 whole entry, looked up): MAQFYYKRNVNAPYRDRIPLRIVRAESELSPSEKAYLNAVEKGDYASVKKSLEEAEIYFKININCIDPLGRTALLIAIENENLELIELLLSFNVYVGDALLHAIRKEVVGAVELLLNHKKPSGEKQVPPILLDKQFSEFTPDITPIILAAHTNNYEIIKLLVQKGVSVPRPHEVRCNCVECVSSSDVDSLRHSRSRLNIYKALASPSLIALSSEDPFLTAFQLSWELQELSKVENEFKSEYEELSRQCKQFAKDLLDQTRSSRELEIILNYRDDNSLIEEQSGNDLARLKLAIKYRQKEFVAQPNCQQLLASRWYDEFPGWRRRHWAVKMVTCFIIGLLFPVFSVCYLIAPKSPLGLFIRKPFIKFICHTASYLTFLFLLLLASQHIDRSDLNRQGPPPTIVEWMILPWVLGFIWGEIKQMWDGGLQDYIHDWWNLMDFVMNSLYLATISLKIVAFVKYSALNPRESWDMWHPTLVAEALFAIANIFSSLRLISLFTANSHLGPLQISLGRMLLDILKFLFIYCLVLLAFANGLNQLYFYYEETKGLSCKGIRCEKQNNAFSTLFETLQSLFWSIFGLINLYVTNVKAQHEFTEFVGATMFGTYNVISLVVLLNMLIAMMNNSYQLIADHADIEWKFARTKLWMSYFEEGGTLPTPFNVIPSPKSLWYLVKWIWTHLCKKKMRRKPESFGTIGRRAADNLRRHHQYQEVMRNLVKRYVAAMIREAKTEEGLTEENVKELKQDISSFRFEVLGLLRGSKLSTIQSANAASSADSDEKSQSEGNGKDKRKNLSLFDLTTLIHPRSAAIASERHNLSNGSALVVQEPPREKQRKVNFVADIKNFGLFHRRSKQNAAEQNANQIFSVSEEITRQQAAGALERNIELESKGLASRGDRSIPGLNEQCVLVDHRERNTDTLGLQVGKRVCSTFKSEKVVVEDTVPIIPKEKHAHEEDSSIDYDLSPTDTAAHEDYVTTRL
The target is the same in assay [6]. The assay is described as follows: blockers of DAMGO-evoked TRPC4 calcium flux – cell-based, second round, Fluo4, HEK293 TRPC4beta/mu-opioid, 1 µM, confirmation (AID 2637;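 active = calcium signal ratio cut to more than 3 SD under the fully stimulated control mean yet still positive, in both repeats and the primary screen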). The conditions noted are these: at 1 µM; hits give high values.
For assay [7] the target is unchanged. Nature of the assay: calcium entry via TRPC4 opening agents – cell-based, HEK293 TRPC4/mu-opioid, Fluo-4 calcium, dose response (AID 434937;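 active = primary screen activator hit with a dose response curve and TRPC4 channel activation at any tested dose; inactive = no activation, no dose response, or not a primary hit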). The conditions noted are these: HEK293 TRPC4 cells, Fluo-4 calcium fluorescence ratio; series mostly up to 20 µM.
Assay [8] has the same target. Nature of the assay: potentiation of DAMGO-evoked TRPC4 calcium signal – cell-based, HEK293 TRPC4/mu-opioid, Fluo-4 calcium, EC20 DAMGO, dose response (AID 434941;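 active = earlier screen potentiator hit that boosts the TRPC4 ion channel at some dose, with a dose response; inactive = no potentiation, no dose response, or not a prior hit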;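 note: calcium entry triggered by an EC20 dose of DAMGO at the co-expressed mu-opioid receptor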). To be noted: HEK293 TRPC4/mu-opioid cells, Fluo-4 calcium fluorescence; series mostly up to 20 µM.
For assay [9] the target is unchanged. Nature of the assay: block of DAMGO-driven TRPC4 calcium entry – cell-based, HEK293 TRPC4/mu-opioid, Fluo-4 calcium, dose response (AID 434942). To be noted: HEK293 TRPC4/mu-opioid cells, DAMGO-evoked Fluo-4 calcium ratio; series mostly up to 20 µM.
Assay [10] addresses Short transient receptor potential channel 6 (Mus musculus) (UniProt Q61143). The assay is described as follows: TRPC6 blockade by TRPC4 inhibitor hits – cell-based, HEK293, membrane potential dye, duplicate, selectivity assay for TRPC4 inhibitor project, confirmation (AID 434948;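 active = active in primary screen and both duplicates, each dropping signal beyond three positive-control SD with fluorescence still positive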). The conditions noted are these: HEK293 TRPC6, membrane potential dye fluorescence, at 10 µM, stimulated with maximal-effect acetylcholine; hits give high values.

The target is the same in assay [11]. The assay is described as follows: TRPC6 opening by TRPC4 activator hits – cell-based, HEK293, membrane potential dye, duplicate, selectivity assay for TRPC4 activator project, confirmation (AID 434950;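 active = membrane potential signal rise above negative control mean plus 3 SD in both duplicates, also active in the earlier TRPC4 screen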;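 for activation: 0% = buffer only wells and 100% = acetylcholine maximal-effect wells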). The conditions noted are these: HEK293 TRPC6, membrane potential fluorescence, at 10 µM; activation: hits give high values; outcome: activation.
Assay [12] shares this target. Nature of the assay: positive modulators of mouse TRPC6 channel – HEK293 cells, membrane potential dye, duplicate, selectivity assay for TRPC4 potentiator project, confirmation (AID 434952;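 active = compound raising the membrane signal above positive-control mean plus 3 SD in both repeats, and a primary screen hit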). To be noted: HEK293 TRPC6, membrane potential dye fluorescence, at 10 µM, maximal acetylcholine added after compound; hits give high values.
Assay [13] addresses Short transient receptor potential channel 4 (Mus musculus) (UniProt Q9QUQ5). Nature of the assay: calcium flux activators in TRPC4/5HT1a cells, counter-screen for TRPC4 activator project, cell-based, second counter screen, HEK293 TRPC4/5HT1a, Fluo-4 (AID 434977;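 active = calcium signal rise above buffer-control mean plus 5 SD in both duplicates, and also a hit in the primary screen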;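 for activation: plate controls were assay buffer for no effect and maximal serotonin response for full effect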). The conditions noted are these: Fluo-4 calcium flux, at 10 µM; hits give high values.
The nature of assay [14]: serotonin-gated TRPC4 signal block – cell-based, second counter screen, HEK293 TRPC4/5HT1a, Fluo-4, counter-screen for TRPC4 inhibitor project, confirmation (AID 434978;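 active = primary screen active whose calcium signal fell more than 3 SD beyond the full-serotonin control mean in both duplicate plates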;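 for outcome: serotonin given first at submaximal then at maximal dose after compound preincubation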). To be noted: Fluo-4 calcium flux, at 10 µM, serotonin added to trigger calcium flux; hits give high values. In general terms: The purpose of a counterscreen is to sort out artefacts and off-target activity.

Assay [15] deals with TRPC4 (mouse), co-expressed with 5HT1a in HEK293. The assay is described as follows: enhancement of serotonin-evoked TRPC4 response – cell-based, second counter screen, HEK293 TRPC4/5HT1a, Fluo-4, counter-screen for TRPC4 potentiator project, confirmation (AID 434979;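 active = signal rise over 3 SD above mean of control wells given weak agonist, in both repeats and first screen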). To be noted: Fluo-4 calcium flux, at 10 µM, serotonin added at its EC20 dose; hits give high values.
Assay [16] can be described thus: nonspecific calcium rise without TRPC4 – cell-based, HEK293 mu-opioid receptor line, counter-screen for TRPC4 activator project, confirmation (AID 449723;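 active = hit in primary screen, with calcium signal over 5 SD above buffer well mean in both duplicates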;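 note: counter screen cells carry the mu-opioid receptor alone and lack TRPC4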). The conditions noted are these: HEK293 mu-opioid cells, Fluo-4 calcium fluorescence, at 10 µM; hits give high values.
A short description of assay [17]: nonspecific potentiation of DAMGO calcium response – cell-based, HEK293 mu-opioid receptor line, counter-screen for TRPC4 allosteric potentiator project, confirmation (AID 449724;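 active = calcium signal rise more than 3 SD above the low-dose agonist control mean, in both duplicate plates and the primary screen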;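 note: HEK293 cells carrying mu-opioid receptor only with no TRPC4 channel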). To be noted: HEK293 mu-opioid receptor cells, Fluo-4 calcium flux, at 10 µM, compound added before EC20 DAMGO stimulus; hits give high values.

For some of these results: Measured potencies and affinities stand elsewhere. Calls of active or inactive are those of the source.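 Rule for the calls, unless noted: active = primary screen inhibitor hit that blocks the TRPC4 channel at some tested dose, yielding a dose curve; inactive = the rest.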

Sequence of Short transient receptor potential channel 6 (Mus musculus) (Q61143 whole entry, looked up): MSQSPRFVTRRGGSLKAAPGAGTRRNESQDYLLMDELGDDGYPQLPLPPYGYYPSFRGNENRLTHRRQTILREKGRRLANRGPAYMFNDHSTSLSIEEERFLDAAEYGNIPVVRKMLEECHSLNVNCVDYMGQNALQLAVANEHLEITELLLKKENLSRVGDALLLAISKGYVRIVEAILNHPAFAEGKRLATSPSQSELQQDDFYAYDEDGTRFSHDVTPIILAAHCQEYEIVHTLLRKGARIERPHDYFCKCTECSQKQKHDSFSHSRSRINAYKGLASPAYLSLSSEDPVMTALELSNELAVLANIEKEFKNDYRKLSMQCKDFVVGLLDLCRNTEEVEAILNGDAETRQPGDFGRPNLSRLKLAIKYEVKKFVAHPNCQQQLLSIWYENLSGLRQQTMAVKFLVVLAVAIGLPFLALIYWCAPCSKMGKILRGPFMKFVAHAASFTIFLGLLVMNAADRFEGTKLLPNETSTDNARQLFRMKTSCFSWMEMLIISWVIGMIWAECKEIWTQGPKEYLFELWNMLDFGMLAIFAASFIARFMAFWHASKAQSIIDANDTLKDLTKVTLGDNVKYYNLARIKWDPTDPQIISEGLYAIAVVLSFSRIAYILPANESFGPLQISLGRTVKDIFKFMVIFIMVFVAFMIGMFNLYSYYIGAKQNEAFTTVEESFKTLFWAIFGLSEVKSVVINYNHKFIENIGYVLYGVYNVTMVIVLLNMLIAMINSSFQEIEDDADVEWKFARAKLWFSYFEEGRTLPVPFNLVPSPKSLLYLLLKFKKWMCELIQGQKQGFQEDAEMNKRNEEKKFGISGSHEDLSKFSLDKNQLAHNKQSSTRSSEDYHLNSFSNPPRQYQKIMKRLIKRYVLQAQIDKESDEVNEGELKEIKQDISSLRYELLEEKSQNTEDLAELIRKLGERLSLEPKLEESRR

As to `O=C1NC(c2ccccc2)=C(c2nc3ccccc3s2)C(c2ccccc2)N1` (stereo not drawn), the result in assay [1], in [2], in assay [3], in assay [5], in assay [6] and in assay [7] was inactive. Also, the result in assay [8], in assay [9], in assay [10], in assay [11], in assay [12] and in [13] was inactive. In addition, the outcome in assay [14], in assay [16] and in assay [17] was inactive. Also, the potentiation is 14% (active) in assay [4] and 24.2% (active) in [15].
In the case of `CCCn1c(N2CCN(S(=O)(=O)Cc3ccccc3)CC2)nc2ccccc21`, the result in [1], in assay [2], in [3], in [5], in assay [6] and in assay [7] was inactive. Further, the result in assay [8], in assay [9], in assay [10], in [11], in assay [12] and in [13] was inactive. The result in assay [14], in assay [16] and in assay [17] was inactive. Also, the potentiation was 11% (active) in [4] and 22.3% (active) in assay [15].
Turning to `CCOc1cc(N(CC)CC)ccc1/C=C(/C#N)c1nc2ccccc2[nH]1`, the outcome in assay [1], in [2], in assay [3], in [4], in assay [5] and in assay [6] was inactive. For the same compound, the result in [7], in assay [8], in assay [9], in [10], in assay [12] and in assay [14] was inactive. Besides, the outcome in [15] and in assay [17] was inactive. In addition, the activation in assay [11] is 86% (active); in [13] it was 16.9% (active); in assay [16], 31.5% (active).
As to `O=[N+]([O-])c1ccc(N2CCN(CCOc3nonc3-c3ccccc3)CC2)c(Cl)c1`, the result in assay [1], in assay [2], in assay [5], in assay [6], in [7] and in assay [8] was inactive. The result in assay [9], in assay [10], in assay [11], in assay [12], in assay [13] and in assay [14] was inactive. The outcome in assay [16] and in assay [17] was inactive. In addition, the potentiation in assay [3] was 10% (active); in assay [4] it was 34% (active); in assay [15] it was 20.3% (active).
`CCOC(=O)c1c(-c2ccc(OC)cc2)oc2ccc(O)cc12`: the result in [1], in assay [2], in assay [3], in assay [4], in [5] and in assay [6] was inactive. For the same compound, the outcome in assay [7], in assay [8], in assay [9], in assay [10], in [11] and in [12] was inactive. The result in assay [13], in assay [14], in assay [15], in assay [16] and in [17] was inactive.
As usually defined, the inhibition is the change of the read-out against control, counted positive when it falls. Take `CCN(C(=O)c1cnc(NC(C)C)cc1C(F)(F)F)c1ccc(Cl)cc1Cl`: the result in [1], in assay [2], in [3], in assay [4], in assay [6] and in [7] was inactive. For the same compound, the outcome in assay [8], in assay [9], in assay [10], in assay [11], in assay [12] and in assay [13] was inactive. Also, the result in [15], in assay [16] and in assay [17] was inactive. Besides, the inhibition in assay [5] was 91% (active); in assay [14] it was 44.8% (active).
Consider `CC(=O)OCC1O[C@@H](O[C@@H]2C[C@H]3C(C)(C)[C@H](OC(C)=O)CC[C@]3(C)[C@H]3CC[C@]45C[C@]4(CC[C@H]5[C@@H](C)C[C@@H](O)[C@H](O)C(C)(C)O)[C@@]32C)[C@H](O)[C@@H](O)[C@@H]1O` (stereo partly drawn), for which the activation is 173% (active) in assay [1] and 28.8% (active) in [16]. Also, the result in assay [2], in assay [3], in [4], in [5], in assay [6] and in assay [7] was inactive. The outcome in [8], in [9], in assay [10], in [11], in [12] and in [13] was inactive. Further, the result in assay [14], in [15] and in assay [17] was inactive.
For the compound `CN(C)S(=O)(=O)c1cccc(COC(=O)c2ccc(Cl)cc2O)c1`, the result in [1], in assay [2], in assay [3], in assay [5], in assay [6] and in assay [7] was inactive. The outcome in [8], in assay [9], in assay [10], in assay [11], in assay [12] and in [13] was inactive. Also, the result in assay [14], in assay [16] and in assay [17] was inactive. Also, the potentiation in assay [4] is 21% (active); in assay [15] it was 41.5% (active).
Turning to `Cn1c(C(=O)N[C@@H](C(=O)O)c2ccccc2)cc2cc(Cl)ccc21`, the result in assay [1], in assay [2], in assay [3], in assay [4], in assay [5] and in assay [6] was inactive. The outcome in assay [7], in [8], in [9], in assay [10], in assay [11] and in [12] was inactive. Moreover, the result in [13], in assay [14], in assay [15], in assay [16] and in assay [17] was inactive.
Take `CCN(CC)CCCN(C(=O)c1cccs1)c1nc(-c2ccc(OC)cc2)cs1`: the result in assay [1], in [2], in assay [3], in assay [4], in assay [5] and in assay [6] was inactive. In addition, the result in assay [7], in assay [8], in [9], in assay [10], in [11] and in assay [12] was inactive. The result in [13], in assay [14], in assay [15], in assay [16] and in [17] was inactive.
Consider `CC(OC(=O)Cn1cnc2c1c(=O)n(C)c(=O)n2C)C(=O)Nc1ccc(Cl)cc1` (stereo not drawn), for which the result in assay [1], in assay [2], in assay [3], in assay [4], in [5] and in assay [6] was inactive. In addition, the result in [7], in [8], in assay [9], in assay [10], in assay [11] and in assay [12] was inactive. Also, the outcome in [13], in assay [14], in [15], in assay [16] and in assay [17] was inactive.
For the compound `O=C(COC(=O)c1ccccn1)Nc1nc(-c2ccccc2)cs1`, the result in assay [1], in assay [2], in [3], in [4], in [5] and in assay [6] was inactive. The result in assay [7], in [8], in assay [9], in assay [10], in [11] and in assay [12] was inactive. In addition, the outcome in [13], in assay [14], in assay [15], in [16] and in assay [17] was inactive.
For the compound `Cc1ccc(NC(=O)C2CCC(CNC(=O)[C@@H]3Cc4ccccc4CN3)CC2)cc1` (stereo partly drawn), the result in assay [1], in [2], in assay [3], in assay [4], in assay [5] and in [6] was inactive. Besides, the outcome in [7], in assay [8], in assay [9], in [10], in [11] and in [12] was inactive. Besides, the result in assay [13], in [14], in assay [15], in assay [16] and in [17] was inactive.
On to `Cc1cc(NC(=O)C(C)SCC(=O)N(Cc2ccccc2)c2ccccc2)no1` (stereo not drawn), for which the outcome in [1], in [2], in assay [3], in [4], in assay [6] and in assay [7] was inactive. In addition, the outcome in assay [8], in assay [9], in [10], in assay [11], in assay [12] and in assay [13] was inactive. Moreover, the result in [15], in assay [16] and in assay [17] was inactive. Besides, the inhibition in assay [5] is 90% (active); in [14], 25.3% (active).
